Results filed as inconclusive are left out. Activity calls are given as the source filed them. The calls were made as follows: active = hit-call score of the fitted dose curve at least 0.9, where 1 is the maximum; inconclusive = response in the unintended direction; inactive = score below 0.9.

For this assay, the target named is human Monoamine Oxidase A (MAO-A), MAOA (gene 4128) (UniProt P21397). In words: ERF_FR_ENZ_hMAOA: Eurofins (ERF) Enzymatic LeadHunter Assay for human Monoamine Oxidase A (MAO-A). As for the experimental part: ERF_FR_ENZ_hMAOA is a biochemical, single-readout assay that uses extracted gene-proteins in a cell-free assay. Measurements were taken 0.33 hour after chemical dosing in a 96-well plate. See Monoamine Oxidase A (MAO-A) Human Enzymatic Assay, Cerep.ERF_FR_ENZ_hMAOA is an assay component calculated from the ERF_FR_ENZ_hMAOA assay. It is designed to measure enzyme activity using a type of enzyme reporter as detected by fluorescence intensity with spectrophotometry technology.Data from the assay component ERF_FR_ENZ_hMAOA was analyzed at the assay endpoint, ERF_FR_ENZ_hMAOA, in the positive analysis fitting direction relative to DMSO as the negative control and baseline of activity. Using a type of enzyme reporter, loss-of-signal activity can be used to understand changes in enzymatic activity as they relate to gene MAOA. To generalize the intended target to other relatable targets, this assay endpoint is annotated to the […] intended target family, where the subfamily is monoamine oxidase.
Chain of human Monoamine Oxidase A (MAO-A), MAOA (gene 4128) (P21397 whole entry, looked up): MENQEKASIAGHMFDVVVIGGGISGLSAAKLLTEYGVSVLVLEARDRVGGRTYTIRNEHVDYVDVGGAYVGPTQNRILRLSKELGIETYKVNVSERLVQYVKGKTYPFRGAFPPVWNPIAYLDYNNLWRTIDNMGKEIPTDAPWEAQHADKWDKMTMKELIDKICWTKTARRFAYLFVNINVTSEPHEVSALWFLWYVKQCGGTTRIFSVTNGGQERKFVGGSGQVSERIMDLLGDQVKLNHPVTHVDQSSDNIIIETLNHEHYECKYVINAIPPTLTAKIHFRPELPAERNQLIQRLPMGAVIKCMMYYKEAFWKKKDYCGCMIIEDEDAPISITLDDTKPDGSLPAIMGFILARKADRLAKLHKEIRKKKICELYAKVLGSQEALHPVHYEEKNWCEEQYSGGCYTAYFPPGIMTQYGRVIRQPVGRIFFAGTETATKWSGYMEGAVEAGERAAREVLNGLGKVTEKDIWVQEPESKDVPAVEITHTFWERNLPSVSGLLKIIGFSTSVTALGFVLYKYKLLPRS
Human cells are incubated for 45 minutes at room temprature with Kynuramine, diHCl at 350 uM as sunstrate. Test Sample Requirements: Minimum for 1) Screen: 60 ul of 10 mM stock -OR- 1 mg (pre-weighed) for 10 uM final testing. 2) Dose Response: 90 ul of 10 mM stock -OR- 1 mg (pre-weighed) for a top concentration at 10 uM.
With `COc1cc(CCC(=O)CC(=O)CCc2ccc(O)c(OC)c2)ccc1O`, the outcome was inactive.
Take `COc1cc(/C=C/C(=O)CC(=O)/C=C/c2ccc(O)c(OC)c2)ccc1O`: the call was inactive.

The values are drawn from PubChem BioAssay AID2284105 (EPA ToxCast).
